This is part of a sample that, as a whole, favours compounds with a hit. Of some 83,000 tested, about 20% had one in any assay.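 Plates (96-well) were seeded with cells, treated with compound at one concentration, and incubated for 48 hours before percent growth was determined.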 A number with no mark means an inactive call. Calls of active or inactive are those of the source. Rule for the calls: active = growth percent below 10; inactive = the rest.

Test systems include RPMI-8226 leukemia; OVCAR-8 ovarian; OVCAR-5 ovarian; OVCAR-4 ovarian; SK-OV-3 ovarian; IGROV1 ovarian; OVCAR-3 ovarian; HS 578T breast; NCI/ADR-RES ovarian; T-47D breast; BT-549 breast; MDA-MB-435 melanoma; SW-620 colon; MCF7 breast; HCT-116 colon; HCC-2998 colon; KM12 colon.
What all share (assay): NCI-60 one-dose screen, 48 h (100 = growth as untreated, 0 = no growth, -100 = all killed)
Common to all, as to conditions: 10 µM unless noted

As for `COc1ccc(C2Nc3ccccc3-n3cccc32)cc1` (stereo not drawn), the growth in the assay on RPMI-8226 leukemia is 89.4%; in the assay on OVCAR-8 ovarian, 96.6%; in the assay with OVCAR-5 ovarian, 84.9%; in the assay on OVCAR-4 ovarian, 93.6%; with SK-OV-3 ovarian, 99.9%; in the assay on IGROV1 ovarian, 71.3%. Also, the growth in the assay with OVCAR-3 ovarian is 96.1%; in the assay on HS 578T breast it was 93.2%; with NCI/ADR-RES ovarian it was 89.9%; in the assay with T-47D breast, 84.2%; with BT-549 breast, 97.1%; in the assay with MDA-MB-435 melanoma, 103%. Further, the growth with SW-620 colon is 100%; in the assay on MCF7 breast it was 95.7%; with HCT-116 colon it was 94%; in the assay on HCC-2998 colon, 103%; in the assay on KM12 colon, 98.7%.
Regarding `COc1ccccc1N1CCN(CCn2c(=O)c3c(c4ccccc4n3C)n(C)c2=O)CC1`, the growth in the assay on RPMI-8226 leukemia is 109%; in the assay with OVCAR-8 ovarian, 85%; in the assay with OVCAR-5 ovarian, 111%; with OVCAR-4 ovarian it was 114%; in the assay with SK-OV-3 ovarian it was 93.6%; in the assay with IGROV1 ovarian it was 104%. For the same molecule, the growth with OVCAR-3 ovarian was 103%; in the assay with HS 578T breast, 98.5%; in the assay on NCI/ADR-RES ovarian, 100%; with T-47D breast, 64.4%; in the assay on BT-549 breast, 99.3%; with MDA-MB-435 melanoma it was 106%. Also, the growth in the assay on SW-620 colon is 98.9%; in the assay on MCF7 breast, 93.2%; in the assay on HCT-116 colon, 98.4%; in the assay on HCC-2998 colon, 104%; with KM12 colon it was 103%.
Take `O=C(/C=C/c1cccc(Br)c1)c1ccccc1`: the growth in the assay on RPMI-8226 leukemia is 23.6%; in the assay on OVCAR-8 ovarian, 88.7%; in the assay on OVCAR-5 ovarian, 83.2%; in the assay with OVCAR-4 ovarian, 90.6%; with SK-OV-3 ovarian it was 82.1%; in the assay on IGROV1 ovarian it was 84.8%. Besides, the growth was 98.3% in the assay with OVCAR-3 ovarian; 101% in the assay on HS 578T breast; 103% in the assay on NCI/ADR-RES ovarian; 52% in the assay with T-47D breast; 76.6% in the assay with BT-549 breast; 80.9% with MDA-MB-435 melanoma. Besides, the growth in the assay with SW-620 colon was 69.9%; with MCF7 breast it was 12.6%; with HCT-116 colon it was 47.1%; in the assay with HCC-2998 colon, 96.4%; in the assay on KM12 colon, 70.9%.
`O=C(CCCCN1CCOCC1)Nc1ccc(Cn2nnc3c2C(=O)c2nnn(Cc4ccc(NC(=O)CCCCN5CCOCC5)cc4)c2C3=O)cc1`: the growth in the assay on RPMI-8226 leukemia is -18% (active); in the assay with OVCAR-8 ovarian, -36.2% (active); with OVCAR-5 ovarian it was -23% (active); in the assay on OVCAR-4 ovarian, -73.9% (active); in the assay on SK-OV-3 ovarian, -68.2% (active); with IGROV1 ovarian, -68.3% (active). Further, the growth with OVCAR-3 ovarian is -58.2% (active); in the assay with HS 578T breast, 12.5%; with NCI/ADR-RES ovarian, 11%; with T-47D breast, -50.5% (active); in the assay on BT-549 breast, -94.7% (active); with MDA-MB-435 melanoma, -77% (active). For the same molecule, the growth in the assay on SW-620 colon is -50.1% (active); in the assay on MCF7 breast it was -51.7% (active); in the assay on HCT-116 colon it was -91% (active); in the assay on HCC-2998 colon, -62.3% (active); in the assay on KM12 colon, -36.2% (active).
Regarding `CC(C)CC(CC1=CCC2CC1C2(C)C)C1=C(O)C(C)(C)C(=O)C(C)(C)C1=O` (stereo not drawn), the growth was -26.4% (active) in the assay on RPMI-8226 leukemia; 5.12% (active) with OVCAR-8 ovarian; 22.7% in the assay with OVCAR-5 ovarian; 32.5% in the assay on OVCAR-4 ovarian; -12.6% (active) in the assay with SK-OV-3 ovarian; 39% in the assay on IGROV1 ovarian. The growth is 16.2% in the assay on OVCAR-3 ovarian; 6.67% (active) with HS 578T breast; 7.18% (active) in the assay with NCI/ADR-RES ovarian; 4.63% (active) with T-47D breast; -6.03% (active) in the assay on BT-549 breast; 11% in the assay with MDA-MB-435 melanoma. Moreover, the growth in the assay with SW-620 colon was 14.2%; in the assay with MCF7 breast, 7.94% (active); in the assay with HCT-116 colon, 6.3% (active); with HCC-2998 colon, 17.6%; in the assay with KM12 colon it was 9.6% (active).
As to `COC(=O)[C@H](C(C)C)n1c(=O)c2cc(OC)c(OC)cc2c2cnc3[nH]ccc3c21`, the growth is 55% in the assay with RPMI-8226 leukemia; 65.1% in the assay with OVCAR-8 ovarian; 39.9% in the assay with OVCAR-5 ovarian; 85% in the assay on OVCAR-4 ovarian; 26.5% in the assay on SK-OV-3 ovarian; 3.08% (active) with IGROV1 ovarian. Besides, the growth was 48.8% in the assay on OVCAR-3 ovarian; 12.6% with HS 578T breast; 56.4% in the assay on NCI/ADR-RES ovarian; 14.8% in the assay with T-47D breast; 21.2% with BT-549 breast; 75.1% with MDA-MB-435 melanoma. For the same molecule, the growth is 61.8% in the assay on SW-620 colon; 26.2% in the assay with MCF7 breast; 41.4% with HCT-116 colon; 62% in the assay on HCC-2998 colon; 18.4% in the assay with KM12 colon.
Regarding `Cc1ccc(-c2nc(/C=N/Nc3cc(C)nc4ccc(Cl)cc34)c(C)o2)cc1`, the growth in the assay on RPMI-8226 leukemia was -48.6% (active); in the assay on OVCAR-8 ovarian, -88.6% (active); with OVCAR-5 ovarian it was -65.4% (active); with OVCAR-4 ovarian it was -90.8% (active); in the assay with SK-OV-3 ovarian, 96.3%; with IGROV1 ovarian, -69.7% (active). Also, the growth with OVCAR-3 ovarian is -80.8% (active); in the assay with HS 578T breast, -42.8% (active); with NCI/ADR-RES ovarian, -37.7% (active); in the assay on T-47D breast it was -74.4% (active); with BT-549 breast, 97%; in the assay on MDA-MB-435 melanoma, -95.6% (active). For the same molecule, the growth in the assay on SW-620 colon is -70.2% (active); with MCF7 breast, -84.4% (active); in the assay on HCT-116 colon, -54.3% (active); in the assay on HCC-2998 colon, -53.3% (active); with KM12 colon, -58.3% (active).
As to `CCCCCCCCCCNC(=O)CCl`, the growth in the assay with RPMI-8226 leukemia was 82.3%; with OVCAR-8 ovarian, 47.8%; with OVCAR-5 ovarian, 111%; with OVCAR-4 ovarian it was 80.3%; in the assay with SK-OV-3 ovarian it was 111%; in the assay with IGROV1 ovarian, 44.1%. Besides, the growth is 52.8% in the assay on OVCAR-3 ovarian; 84.6% in the assay on HS 578T breast; 73% in the assay on NCI/ADR-RES ovarian; 41.1% in the assay with T-47D breast; 49% in the assay on BT-549 breast; 89.6% in the assay on MDA-MB-435 melanoma. For the same molecule, the growth is 93.3% in the assay on SW-620 colon; 74.5% in the assay with MCF7 breast; 69.3% in the assay on HCT-116 colon; 84.4% in the assay with HCC-2998 colon; 67.4% in the assay on KM12 colon.
For `CN(C)C(=O)c1cc2cnc(Nc3ccc(-c4csc5c(=O)cc(N6CCNCC6)oc45)cc3)nc2n1C1CCCC1`, the growth was -22.9% (active) with RPMI-8226 leukemia; 20.7% in the assay with OVCAR-8 ovarian; 22.9% with OVCAR-5 ovarian; 29.7% with OVCAR-4 ovarian; 32.2% in the assay on SK-OV-3 ovarian; 15.6% in the assay on IGROV1 ovarian. For the same molecule, the growth with OVCAR-3 ovarian is 20.6%; with HS 578T breast it was 11.4%; in the assay with NCI/ADR-RES ovarian, 77.5%; with T-47D breast, 52.1%; in the assay with BT-549 breast it was 46.2%; in the assay on MDA-MB-435 melanoma, 38.2%. The growth was 0.864% (active) with SW-620 colon; 3.93% (active) with MCF7 breast; 4.23% (active) with HCT-116 colon; -0.6% (active) in the assay with HCC-2998 colon; 13.8% in the assay with KM12 colon.
